Experiment [1] concerns guinea pig Histamine Receptor (H2), gene 100729734. In words: NVS_GPCR_gH2: NovaScreen (NVS) G Protein-Coupled Receptor Assay for guinea pig Histamine Receptor (H2) (AID 2283342). An outline of the steps:
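Radioligand displacement on guinea pig striatal membranes, 1 h after dosing, filter-based scintillation counting; loss of signal versus DMSO. Single-point screen at 25 uM in duplicate, then concentration-response up to 50 uM.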

Experiment [2] has as its target Estrogen receptor (Homo sapiens) (UniProt P03372). In words: OT_ER_ERaERa_1440: Odyssey Thera (OT) 24-hour HEK293T Protein-Complementation Assay for Estrogen Receptor-alpha/-alpha Homodimer (AID 2283349).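 Further: hits raise fluorescence above DMSO for agonists and antagonists alike.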 In short, it runs like this: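 Protein-fragment complementation between two human ERα ligand-binding domains (aa 310-547) in stably transfected HEK293T cells was monitored after 24 h treatment, using fluorescence intensity relative to vehicle controls.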

In experiment [3] the target is Bile acid receptor (Homo sapiens) (UniProt Q96RI1). The experiment can be described thus: NVS_NR_hFXR_Antagonist: NovaScreen (NVS) Nuclear Receptor Binding Assay for human Farnesoid X Receptor Antagonism (FXR) (AID 2283350). In short, it runs like this: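 Cell-free TR-FRET ligand-binding read-out on human FXR (NR1H4) in antagonist mode, measured 1 h after dosing. Primary screen in duplicate at 25 uM, actives retested in concentration series; signal loss scored versus DMSO.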

For experiment [4], the target named is Estrogen receptor (Homo sapiens) (UniProt P03372). In words: OT_ER_ERaERa_0480: Odyssey Thera (OT) 8-hour HEK293T Protein-Complementation Assay for Estrogen Receptor-alpha/-alpha Homodimer (AID 2283351).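 Further: rise in fluorescence from reassembled reporter fragments on ERα LBD homodimer in nucleus or whole cell.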 An outline of the steps:
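HEK293T, stable ERα LBD (aa 310-547) PCA homodimer; 8 h compound exposure; fluorescence intensity, laser scanning cytometer; positive fitting direction, DMSO baseline.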

For experiment [5], the target named is bovine Estrogen Receptor (ER), ESR1 (gene 407238) (UniProt P49884). In words: NVS_NR_bER: NovaScreen (NVS) Nuclear Receptor Binding Assay for bovine Estrogen Receptor (ER) (AID 2283345).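 Further: actives lower the bound radioligand count which means they displace the ER ligand.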 In short, it runs like this: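 Cell-free radioligand binding with receptor from bovine uterine membranes, read by scintillation counting 18 h after dosing. Loss of specific binding was scored against DMSO; primary screen at 25 uM in duplicate, actives then run as concentration series.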

Experiment [6] deals with Estrogen receptor (Homo sapiens) (UniProt P03372). In words: NVS_NR_hER: NovaScreen (NVS) Nuclear Receptor Binding Assay for human Estrogen Receptor (ER) (AID 2283348). In short, it runs like this: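 Scintillation signal from bound radioligand was measured 18 hours after chemical addition to cell-free MCF7 protein extracts, with DMSO as baseline. Activity was scored as signal loss; compounds ran first at 25 uM in duplicate.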

For experiment [7], the system named is NCBI gene 100848466. In words: NVS_NR_bPR: NovaScreen (NVS) Nuclear Receptor Binding Assay for bovine Progextron Receptor (PR) (AID 2283343).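 On AC50: actives lower bound radioligand signal below DMSO meaning displacement of the label.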 An outline of the steps:
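Membranes from bovine uterus; radiolabelled ligand plus test chemical; 18 h; scintillation read-out. Activity = signal loss vs DMSO. Primary: 25 uM, duplicate; secondary: concentration series.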

The target of experiment [8] is Bile acid receptor (Homo sapiens) (UniProt Q96RI1). In words: NVS_NR_hFXR_Agonist: NovaScreen (NVS) Nuclear Receptor Binding Assay for human Farnesoid X Receptor Agonism (FXR) (AID 2283347). An outline of the steps:
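Cell-free TR-FRET binding assay with extracted human FXR protein, agonist format, read 1 h after dosing. Primary screen at 25 uM single concentration in duplicate, actives retested in concentration series; gain of signal versus DMSO.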

Experiment [9] concerns the target Estrogen receptor (Homo sapiens) + Estrogen receptor beta (Homo sapiens) (UniProt P03372+Q92731). In words: OT_ER_ERaERb_0480: Odyssey Thera (OT) 8-hour HEK293T Protein-Complementation Assay for Estrogen Receptor-alpha/-beta Heterodimer (AID 2283352). In short, it runs like this:
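Human HEK293T cells were treated for 8 hours and receptor heterodimerisation was detected through reconstitution of a fluorescent reporter split between ER-alpha and ER-beta ligand-binding domains. Activity was analysed as gain of signal against DMSO.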

The structures appear in SMILES notation. Results filed as inconclusive are left out. The source made the active and inactive calls. How the source made its calls: active means hit-call score of the fitted dose curve at least 0.9, where 1 is the maximum; inconclusive means response in the unintended direction; inactive means score below 0.9.

Estrogen receptor (Homo sapiens), sequence (P03372 whole entry, looked up, the tested form may be a part): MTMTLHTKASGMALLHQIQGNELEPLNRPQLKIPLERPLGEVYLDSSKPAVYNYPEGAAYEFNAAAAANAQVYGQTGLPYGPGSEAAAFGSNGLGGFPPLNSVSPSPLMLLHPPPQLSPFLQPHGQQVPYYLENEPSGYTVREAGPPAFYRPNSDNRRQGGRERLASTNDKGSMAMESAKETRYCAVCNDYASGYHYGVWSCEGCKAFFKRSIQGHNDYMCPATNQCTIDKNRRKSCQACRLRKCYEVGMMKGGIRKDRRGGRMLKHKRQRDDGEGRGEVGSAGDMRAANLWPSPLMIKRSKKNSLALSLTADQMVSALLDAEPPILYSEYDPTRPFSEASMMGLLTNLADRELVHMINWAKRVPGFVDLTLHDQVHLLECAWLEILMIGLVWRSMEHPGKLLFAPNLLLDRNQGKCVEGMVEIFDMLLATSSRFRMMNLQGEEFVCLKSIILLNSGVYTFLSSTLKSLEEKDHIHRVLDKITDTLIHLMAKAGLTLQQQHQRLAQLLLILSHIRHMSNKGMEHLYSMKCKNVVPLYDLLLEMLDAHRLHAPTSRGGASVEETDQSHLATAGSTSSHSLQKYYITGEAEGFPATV
Estrogen receptor (Homo sapiens) + Estrogen receptor beta (Homo sapiens), sequence (P03372 whole entry, looked up, the tested form may be a part): as above
Estrogen receptor (Homo sapiens) + Estrogen receptor beta (Homo sapiens), sequence (Q92731 whole entry, looked up, the tested form may be a part): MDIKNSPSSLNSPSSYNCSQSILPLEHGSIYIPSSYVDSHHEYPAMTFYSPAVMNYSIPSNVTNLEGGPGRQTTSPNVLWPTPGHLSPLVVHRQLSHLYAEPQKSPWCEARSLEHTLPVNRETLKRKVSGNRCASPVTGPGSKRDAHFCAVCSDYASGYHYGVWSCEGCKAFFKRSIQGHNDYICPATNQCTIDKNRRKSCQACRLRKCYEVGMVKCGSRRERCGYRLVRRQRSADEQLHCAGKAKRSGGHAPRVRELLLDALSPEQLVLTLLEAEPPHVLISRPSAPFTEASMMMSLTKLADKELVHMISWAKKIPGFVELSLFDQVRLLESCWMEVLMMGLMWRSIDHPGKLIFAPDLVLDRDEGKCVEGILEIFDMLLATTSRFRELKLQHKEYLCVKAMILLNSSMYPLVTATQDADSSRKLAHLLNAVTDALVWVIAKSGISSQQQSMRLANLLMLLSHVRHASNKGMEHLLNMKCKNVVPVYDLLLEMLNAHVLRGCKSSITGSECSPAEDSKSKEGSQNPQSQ
bovine Estrogen Receptor (ER), ESR1 (gene 407238), sequence (P49884 whole entry, looked up): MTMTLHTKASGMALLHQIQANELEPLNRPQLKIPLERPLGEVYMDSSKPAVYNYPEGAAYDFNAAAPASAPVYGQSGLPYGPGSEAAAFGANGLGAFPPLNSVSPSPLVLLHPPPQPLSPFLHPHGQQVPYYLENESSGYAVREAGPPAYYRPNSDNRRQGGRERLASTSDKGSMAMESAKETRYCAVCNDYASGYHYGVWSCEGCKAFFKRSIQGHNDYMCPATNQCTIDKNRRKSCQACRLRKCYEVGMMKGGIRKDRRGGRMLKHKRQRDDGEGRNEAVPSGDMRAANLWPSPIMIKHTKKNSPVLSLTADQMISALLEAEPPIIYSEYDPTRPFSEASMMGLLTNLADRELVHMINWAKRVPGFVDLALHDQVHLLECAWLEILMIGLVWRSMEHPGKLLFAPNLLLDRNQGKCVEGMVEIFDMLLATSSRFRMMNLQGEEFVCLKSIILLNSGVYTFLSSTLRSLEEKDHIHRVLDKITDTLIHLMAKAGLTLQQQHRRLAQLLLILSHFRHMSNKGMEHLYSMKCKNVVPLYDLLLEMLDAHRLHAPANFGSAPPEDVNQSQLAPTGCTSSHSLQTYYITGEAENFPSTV
Bile acid receptor (Homo sapiens), sequence (Q96RI1 whole entry, looked up): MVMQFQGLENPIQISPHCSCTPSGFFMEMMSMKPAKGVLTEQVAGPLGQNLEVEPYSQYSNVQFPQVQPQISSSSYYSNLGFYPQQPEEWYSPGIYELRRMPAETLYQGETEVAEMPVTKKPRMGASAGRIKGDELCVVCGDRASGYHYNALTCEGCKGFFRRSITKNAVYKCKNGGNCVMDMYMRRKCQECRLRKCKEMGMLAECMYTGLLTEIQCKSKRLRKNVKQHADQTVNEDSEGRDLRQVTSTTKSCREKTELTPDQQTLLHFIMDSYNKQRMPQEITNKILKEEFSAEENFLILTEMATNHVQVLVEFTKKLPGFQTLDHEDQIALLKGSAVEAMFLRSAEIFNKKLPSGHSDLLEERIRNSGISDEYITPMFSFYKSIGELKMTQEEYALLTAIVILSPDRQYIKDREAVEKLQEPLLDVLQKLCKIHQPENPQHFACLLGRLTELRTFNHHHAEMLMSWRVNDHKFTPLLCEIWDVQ

Turning to `CN(C)C(=S)SSC(=S)N(C)C`, the result in experiment [1], in [2] and in experiment [4] was inactive. In addition, in experiment [3], the concentration at half-maximal activity (AC50) (as a rule, the concentration at which the activity in the assay is half-maximal) is 8.97 µM (active).

With `COc1nc(C)nc(NC(=O)NS(=O)(=O)c2ccccc2Cl)n1`, the call in experiment [5] and in experiment [6] was inactive.

Turning to `CCOC(=O)CC(SP(=S)(OC)OC)C(=O)OCC` (stereo not given), the outcome in experiment [7], in [6], in [2] and in experiment [4] was inactive.

For the molecule `COC(=O)c1ccccc1C(=O)OC`, the call in experiment [1], in experiment [7], in experiment [8], in [2], in experiment [3] and in experiment [4] was inactive. Further, in experiment [9], the result was inactive.

Take `COP(=S)(OC)Oc1nc(Cl)c(Cl)cc1Cl`: the AC50 in experiment [7] is 17.3 µM (active). Besides, the molecule was called inactive in experiment [8], in experiment [6], in [2], in [4] and in experiment [9].

In the case of `CCOP(=S)(OCC)SCn1c(=O)oc2cc(Cl)ccc21`, the molecule was classed as inactive in [1], in [2] and in [4]. Further, the AC50 in [7] was 2.98 µM (active).

As for `C=CCC1=C(C)[C@@H](OC(=O)[C@@H]2[C@@H](C=C(C)C)C2(C)C)CC1=O`, the result in experiment [2] and in experiment [4] was inactive.

On to `COc1cnc(OC)n2nc(NS(=O)(=O)c3c(OCC(F)F)cccc3C(F)(F)F)nc12`, for which the outcome in experiment [5], in experiment [6], in experiment [2], in experiment [4] and in experiment [9] was inactive.

Take `Cc1ccc(-c2c(Cl)nc(C#N)n2S(=O)(=O)N(C)C)cc1`: the outcome in experiment [6], in experiment [2], in experiment [4] and in experiment [9] was inactive.

With `COC(=O)N(OC)c1ccccc1COc1ccn(-c2ccc(Cl)cc2)n1`, the call in experiment [2], in experiment [4] and in experiment [9] was inactive.

`CC(C)(C)c1ccc(CSc2cnn(C(C)(C)C)c(=O)c2Cl)cc1`: the result in experiment [2], in experiment [4] and in [9] was inactive.

In the case of `CCCCNC(=O)n1c(NC(=O)OC)nc2ccccc21`, the molecule was classed as inactive in experiment [2], in [4] and in experiment [9].

Regarding `O=C(Nc1ccccc1)Nc1ccnc(Cl)c1`, the molecule was called inactive in experiment [2] and in experiment [4].

On to `CCOc1cc(Oc2ccc(C(F)(F)F)cc2Cl)ccc1[N+](=O)[O-]`, for which the outcome in experiment [2], in experiment [4] and in experiment [9] was inactive.

On to `COC(=O)C=C(C)OP(=O)(OC)OC`, for which the result in [2], in [4] and in experiment [9] was inactive.

In the case of `CCON=C(CC)C1=C(O)CC(c2c(C)cc(C)cc2C)CC1=O` (stereo not given), the molecule was called inactive in experiment [2] and in experiment [4].

For `CCc1nn(C)c(C(=O)NCc2ccc(C(C)(C)C)cc2)c1Cl`, the molecule was classed as inactive in [8], in [2], in [4] and in [9].

On to `O=C(O)COc1nc(Cl)c(Cl)cc1Cl`, for which the molecule was classed as inactive in experiment [2] and in experiment [4].

Regarding `CCNc1nc(Cl)nc(NCC)n1`, the molecule was called inactive in experiment [5], in experiment [2], in experiment [4] and in [9].

In the case of `CCOC(=O)C(Cl)Cc1cc(-n2nc(C)n(C(F)F)c2=O)c(F)cc1Cl` (stereo not given), the molecule was classed as inactive in [2] and in [4].

Turning to `CS/C(C)=N/OC(=O)N(C)SN(C)C(=O)O/N=C(\C)SC`, the molecule was called inactive in experiment [2] and in experiment [4].

Take `CC(C)C1(C)N=C(c2nc3ccccc3cc2C(=O)O)NC1=O` (stereo not given): the molecule was classed as inactive in experiment [2], in [3], in experiment [4] and in experiment [9].

As to `COP(N)(=O)SC` (stereo not given), the outcome in experiment [5], in experiment [2], in experiment [3] and in [9] was inactive.

On to `CCNc1nc(Cl)nc(NC(C)C)n1`, for which the result in experiment [6], in experiment [2], in [4] and in experiment [9] was inactive.

As to `CC1=C(C(=O)Nc2ccccc2)SCCO1`, the result in [2] and in experiment [9] was inactive.

Consider `CC(C)Oc1cc(-n2nc(C(C)(C)C)oc2=O)c(Cl)cc1Cl`, for which the molecule was called inactive in [2], in experiment [4] and in experiment [9].

On to `CNC(=S)S`, for which the call in experiment [2], in [4] and in experiment [9] was inactive.

In the case of `O=C(O)c1nc(Cl)ccc1Cl`, the molecule was called inactive in experiment [2] and in [4].

As to `Fc1ccc(Oc2ccnc3cc(Cl)cc(Cl)c23)cc1`, the result in experiment [2], in experiment [4] and in experiment [9] was inactive.

For `CC(Oc1ccc(Cl)cc1Cl)C(=O)O` (stereo not given), the outcome in experiment [6], in experiment [2] and in [4] was inactive.

As for `COc1nc(NC(C)C)nc(NC(C)C)n1`, the result in experiment [2], in experiment [4] and in experiment [9] was inactive.

As to `N#Cc1nn(-c2c(Cl)cc(C(F)(F)F)cc2Cl)c(N)c1S(=O)C(F)(F)F` (stereo not given), the result in experiment [8], in experiment [2] and in experiment [4] was inactive.

The values are drawn from PubChem BioAssay (EPA / NIEHS).
